The source of these data is PubChem BioAssay AID449762 (Southern Research Specialized Biocontainment Screening …, 2010).

Structures are written as SMILES. Among all 330,000 compounds or so, about 1,900 (0.58%) were called active. About 4% were inconclusive and are not listed. Not all results are given here. Entries with a potency or affinity are not part of this list. Values without a mark were called inactive. No stated cut-off is given here; in the data, inconclusive means inhibition above about 70% without an active follow-up result; inactive means below that.

This assay can be described thus: M. tuberculosis growth inhibition, HTS (AID 449762).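 Further: bacterial growth assessed after seven days of incubation.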 The following applies: M. tuberculosis H37Rv growth inhibition, 7H9 media; at 25 µM; hits give high values.
By inhibition is commonly meant the drop in the measured response relative to a control, in per cent. As for `CC1CC(NS(=O)(=O)c2cc3c4c(c2)CCN4C(=O)CC3)CC(C)(C)C1` (centres undefined), the inhibition is 12.2%.

Regarding `O=c1[nH]cnc2c1c(-c1ccccc1)cn2-c1ccccc1`, the inhibition is 5.31%.

In the case of `Cc1ccc(-n2cc(-c3ccccc3)c3c(=O)[nH]cnc32)cc1`, the inhibition was 8.81%.

For the compound `COc1ccc(CCNC(=O)c2[nH]c(C)c(C(C)=O)c2C)cc1OC`, the inhibition is -6.23%.

On to `O=C(/C=C/c1ccco1)Nc1ccc(-c2nc3ccccc3[nH]2)cc1`, for which the inhibition was -5.99%.

For the compound `Cc1ccc(-c2nc3ccccc3[nH]2)cc1NC(=O)/C=C/c1ccco1`, the inhibition is 7.41%.

With `COC(=O)c1nnn(-c2nonc2N)c1CSc1ccccn1`, the inhibition was -4.14%.

`Cc1ccc(NC(=O)c2ccccc2SCC(=O)N2CCCC2)cc1S(=O)(=O)N(C)C`: the inhibition is -1.08%.

As to `CC(C)(C)NC(=O)C(c1c[nH]c2ccccc12)N(C(=O)Cn1nnc(-c2ccc(Cl)cc2)n1)c1ccccc1F` (centres undefined), the inhibition was 2.56%.

Consider `COc1cccc(N(C(=O)Cn2nnc(-c3ccc(C)cc3)n2)C(C(=O)NC(C)(C)C)c2c[nH]c3ccccc23)c1` (centres undefined), for which the inhibition is -12.2%.

In the case of `Cc1cc([N+](=O)[O-])nn1CC(=O)Nc1cnc2ccccc2c1`, the inhibition is -3.67%.

Turning to `Cc1ccc(CCNC(=O)c2nn(C)c3c2CS(=O)(=O)c2ccccc2-3)cc1`, the inhibition was 3.98%.

Turning to `O=C(NC(=S)N1CCCCC1)c1cccs1`, the inhibition was 4.84%.

In the case of `CCOC(=O)C1CCN(C(=S)NC(=O)c2cccs2)CC1`, the inhibition was 0.89%.

With `Cn1c(-c2ccsc2)c(-c2cccs2)c2cc(-c3ccc4cc[nH]c4c3)ccc21`, the inhibition is -1.89%.

Take `Cc1ccc(NC(=O)C(c2ccccc2)N2CCN(C(=O)c3ccco3)CC2)cc1Cl` (centres undefined): the inhibition is -11.9%.

Take `Cc1nn(-c2nc3ccccc3[nH]2)c(=O)c2ccccc12`: the inhibition is 5.73%.

For `Cc1nn(-c2nc3ccccc3s2)c(N)c1-c1ccc(Cl)cc1`, the inhibition was 1.29%.

As for `Cc1cc(C)nc(NS(=O)(=O)c2ccc(NS(=O)(=O)c3ccccc3)cc2)n1`, the inhibition was -6.64%.

For `CC1(C)Cc2c(sc3c2C(=O)N(c2ccccc2)C2=NCCCN23)CO1`, the inhibition was 1.18%.

Regarding `CCOC(=O)c1csc(NC(C)=O)n1`, the inhibition is 0.4%.

`CCCC(=O)Nc1nc(C(=O)OCC)cs1`: the inhibition is 2.98%.

For the compound `O=C(c1ccc(Cl)cc1)C1CCCN(Cc2cccc3cccnc23)C1` (centres undefined), the inhibition was 9.96%.

In the case of `O=C(CCCOc1ccc(Cl)cc1)Nc1cccc(C(=O)O)c1`, the inhibition is 7.01%.

On to `O=C(OCCN1CCCCC1)c1cc2ccccc2o1`, for which the inhibition is -14.3%.

As for `O=C(OCCN1C(=O)c2ccccc2C1=O)c1ccco1`, the inhibition is -9.08%.

In the case of `COc1ccccc1/C=C/C=N/n1c(C2CCCCC2)n[nH]c1=S`, the inhibition was 0.81%.

Take `CC(=O)c1ccc(N2CCN(C(=O)c3cc(-c4ccncc4)nc4ccc(Cl)cc34)CC2)cc1`: the inhibition is 7.21%.

In the case of `Cc1cccc(CN2C(=O)/C(=C\c3ccc(C(=O)NCCN4CCOCC4)cc3)Sc3ccccc32)c1`, the inhibition is 49.5%.

Take `CN1CCN(CCCNC(=O)c2ccc(/C=C3\Oc4ccccc4N(Cc4ccccc4F)C3=O)cc2)CC1`: the inhibition is 57.7%.

Take `Cc1ccc(Cn2nc(C)c(NC(=O)CSc3n[nH]c(C)c3[N+](=O)[O-])c2C)cc1`: the inhibition was -3.06%.

On to `O=C(NC1CCN(C(=O)N2c3ccccc3Sc3ccccc32)CC1)c1ccccc1Cl`, for which the inhibition is 62.3%.

`O=C(NC1CCN(C(=O)N2c3ccccc3Sc3ccccc32)CC1)c1ccco1`: the inhibition is -19.1%.

Turning to `Cc1sc2ncnc(SCC(=O)c3cccs3)c2c1C`, the inhibition is -19.7%.

`COC(=O)c1ccccc1NC(=O)c1cc2n(n1)C(C(F)F)CC(C(F)F)N2` (centres undefined): the inhibition is -2.91%.

As to `O=C(CSc1nc2[nH]ncc2c(=O)[nH]1)NCc1ccccc1`, the inhibition was -0.89%.

Regarding `O=c1[nH]c(SCc2ccc(Cl)cc2)nc2ccccc12`, the inhibition was 4.03%.

Take `CC1CC(C)CN(CCOc2ccccc2-c2ccccc2)C1` (centres undefined): the inhibition was 3.01%.

In the case of `O=C(COC(=O)c1ccc2c(c1)S(=O)(=O)N=C1CCCCCN12)NCCc1ccc(F)cc1`, the inhibition was -6.19%.

As for `COCC(=O)N(Cc1cc2ccc(C)cc2[nH]c1=O)c1ccc(C)cc1C`, the inhibition is -1.78%.

Regarding `Cc1ccc(-c2c(C#N)c(N)nc3c2CCCCCC3)o1`, the inhibition was 21.5%.

With `CSc1ccccc1NC(=O)CN(C)CC(=O)c1[nH]c(C)c(C(C)=O)c1C`, the inhibition was -0.15%.

With `Cc1ccc(S(=O)(=O)N2CCN(C(=O)Cn3c(=O)oc4ccccc43)CC2)cc1`, the inhibition was 8.54%.

For `Cc1nc(-c2nc(-c3c(C(=O)NNC(=O)Nc4ccccc4)noc3C)cs2)cs1`, the inhibition is -4.32%.

For the compound `Cc1nc(-c2nc(-c3c(C(=O)NNC(=O)Nc4cccc(Cl)c4)noc3C)cs2)cs1`, the inhibition was 11.3%.

For `CC(=O)Nc1c(C(=O)NCc2ccccc2)nnn1Cc1ccccc1`, the inhibition was -10.2%.

For the compound `COc1ccc(N(CC(=O)Nc2ccccc2C(=O)O)S(=O)(=O)c2ccc(C)c([N+](=O)[O-])c2)cc1`, the inhibition is -2.79%.

`COc1ccc(N(CC(=O)Nc2ccc(C)cc2C)S(=O)(=O)c2c(C)n[nH]c2C)cc1`: the inhibition is 6.74%.

Regarding `COc1ccc(N(CC(=O)Nc2ccccc2F)S(=O)(=O)c2ccc(C)c([N+](=O)[O-])c2)cc1`, the inhibition is 0.33%.

Turning to `COc1ccc(N(CC(=O)Nc2ccc(Cl)cc2)S(=O)(=O)c2c(C)n[nH]c2C)cc1`, the inhibition is 2.17%.

In the case of `O=C(CCSc1nnc2ccccn12)Nc1ccc2c(c1)OCO2`, the inhibition is -0.07%.

Consider `COc1ccc(OC)c(S(=O)(=O)Nc2cc(Cl)cc(Cl)c2)c1`, for which the inhibition was -2.29%.

`CC(C)C(=O)NC(=S)/C=C1/N(C)c2ccccc2C1(C)C`: the inhibition is 2.15%.

Regarding `CN1/C(=C\C(=S)NC(=O)c2ccccc2Cl)C(C)(C)c2ccccc21`, the inhibition is -5.96%.

In the case of `Cc1cccc(NS(=O)(=O)c2csc(C(N)=O)c2)c1C`, the inhibition is -0.04%.

In the case of `Cc1ccc(CC(=O)Nc2cc(C)ccn2)cc1`, the inhibition was 3.78%.

Turning to `CC1Sc2ccc(S(=O)(=O)CCC(=O)Nc3ccccc3Cl)cc2NC1=O` (centres undefined), the inhibition was 0.85%.

For `CCOC(=O)C1CCN(CC(O)COc2ccc(C(C)=O)cc2)CC1` (centres undefined), the inhibition was -0.99%.

With `CCOC(=O)C1CCN(CC(O)COc2ccc(C(=O)CC)cc2)CC1` (centres undefined), the inhibition is -15.2%.

With `COC(=O)c1ccc(CNC(=O)COC(=O)c2cccs2)cc1`, the inhibition is 12.5%.

As to `COc1ccc(/C=C2\N=C(C)N(c3ccc4ccccc4c3)C2=O)cc1OC`, the inhibition is 4.18%.

For the compound `COc1cc(-c2nnc(NC(=O)c3ccc(S(=O)(=O)N4CCOCC4)cc3)o2)cc(OC)c1OC`, the inhibition was 5.07%.

`COc1ccccc1-c1nnc(NC(=O)c2ccc(S(=O)(=O)N3CCOCC3)cc2)o1`: the inhibition is 43.3%.

Turning to `CCCN(CC(=O)Nc1ccccc1OC)C(=O)c1ccccn1`, the inhibition is 0.49%.

Turning to `C=CCN1C(=O)c2ccc(C(=O)N(C)CC(=O)Nc3cccc(F)c3)cc2C1=O`, the inhibition is 0%.

With `CCOC(=O)c1c(C)[nH]c(C(=O)OCC(=O)NCc2ccc(OC)c(OC)c2)c1C`, the inhibition is 3.95%.

For the compound `COc1ccc(C)cc1Nc1n[n+](-c2ccccc2)c(-c2cc(OC)c(OC)cc2Br)s1`, the inhibition was 62.1%.

Take `COc1ccc(C)cc1Nc1n[n+](-c2ccccc2)c(-c2cccc(Cl)c2Cl)s1`: the inhibition is 60%.

Take `COC(=O)C1=C(C(=O)OC)[C@@H]2N(C)c3ccc(OC)cc3[C@@]23C[C@@H](C(=O)OC)N(C(=O)CC(C)C)C3=N1`: the inhibition is -3.14%.

With `O=C(C1=C(O)C(=O)N(Cc2ccco2)C1c1ccccc1F)c1cccs1` (centres undefined), the inhibition is 12.7%.

With `Cc1cc(C)n(-c2ccc(F)cc2CN2CCN(C3CCCC3)C(CCO)C2)n1` (centres undefined), the inhibition is 8.29%.

As to `C=C(C)C1CC=C(CN2CCC(O)CC2)CC1` (centres undefined), the inhibition was -0.8%.

Regarding `C=C(C)C1CC=C(CN2CC(C)OC(C)C2)CC1` (centres undefined), the inhibition is -4.9%.

Consider `CCOC(=O)c1c(/N=C/N(C)C)sc(/C=N/Nc2ccccc2)c1-c1ccc(Cl)cc1`, for which the inhibition was 69%.

Turning to `CCOC(=O)c1c(/N=C/N(C)C)sc(/C=N/Nc2ccccc2)c1-c1ccccc1`, the inhibition is 4.1%.

Consider `CN(CC(=O)NCc1ccccc1)S(=O)(=O)c1cnc[nH]1`, for which the inhibition is 2.4%.

Take `Cc1cc(C)cc(OCC(=O)OCC(=O)NC2CCCCCC2)c1`: the inhibition is 2.47%.

For the compound `CSc1ncnc2c1cnn2-c1ccc(C)cc1C`, the inhibition is 6.4%.

As for `Cc1ccc(-n2ncc3c(SCC(=O)Nc4cc(C)on4)ncnc32)c(C)c1`, the inhibition was -4.04%.

In the case of `O=C(NCc1cccnc1)C1CCCN(S(=O)(=O)c2ccc(Cl)cc2)C1` (centres undefined), the inhibition was -6.29%.

`O=[N+]([O-])c1cc(-c2nnc(N3CCOCC3)c3ccccc23)ccc1N1CCOCC1`: the inhibition is 0.47%.

Turning to `Cc1ccnc(NC(=O)CCCc2c[nH]c3ccccc23)c1`, the inhibition was -0.54%.

As for `Cc1ccc(NC(=O)CCc2c[nH]c3ccccc23)nc1`, the inhibition was 1.19%.

On to `O=C(CN(C(=O)CSc1nc2ccccc2o1)c1ccccc1)NC1CCCCC1`, for which the inhibition is -0.41%.

Take `CNc1c(C(=O)O)ccc2c1C(=O)c1ccccc1C2=O`: the inhibition is 9.33%.

In the case of `COc1ccc2c(c1O)C(=O)c1ccccc1C2=O`, the inhibition is -7.89%.

With `CCc1nc(SCC(=O)Nc2ccnc3ccccc23)n[nH]1`, the inhibition is -7.48%.

Take `Cc1cc(=O)oc2cc(Oc3ccc([N+](=O)[O-])cc3[N+](=O)[O-])ccc12`: the inhibition is 50.5%.

On to `Cc1c(C)c2ccc(Oc3ccc([N+](=O)[O-])cc3C(F)(F)F)c(C)c2oc1=O`, for which the inhibition is 7.78%.
